Assay outcomes deposited in PubChem BioAssay by National Center for Advancing Translational Sciences (NCATS).
The sample as a whole holds a higher share of hits than the screen did.
Tb PYK inh: inhibitors of Trypanosoma brucei pyruvate kinase; Q57TT1; TbPYK enzyme, Kinase-Glo Plus ATP luminescence, 45 min; AID 624173; 0.12% of 410,000 active; Potency, µM (highest dose often 76.8 µM), inactives show at the top dose activity, negative = inhibition, hits mostly inhibitors; further: potency means the concentration at half of the fitted maximal effect; on the % scale 0 is the no-effect control and ±100 the full control effect; nearly all actives have a fitted effect of over 50% in size
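In this concentration-response screen, enzyme-free wells defined baseline while DMSO plates tracked drift. Each reaction combined TbPYK, substrate, compound and 130 uM ADP for 45 min at room temperature. Kinase-Glo Plus luminescence gave the signal.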
Shiga inhibitor: inhibitors of Shiga toxin in Vero cells. Vero cells, Shiga toxin protein synthesis inhibition reporter. inhibition, % at 38.7 µM. 9.2% of 290,000 active. AID 2315; in the data active means inhibition mostly above about 28%, no sharp cut-off; inactive means mostly below about 43%; further: 0% is about no effect
LmPK inh: inhibitors of Leishmania mexicana pyruvate kinase; 0.37% of 290,000 active; Potency, µM (top dose mostly 57.5 µM), inactives show top-dose activity change, negative = inhibition, actives largely listed as inhibitors; AID 1721; purified LmPK, Kinase-Glo ATP luminescence, 1 h; Q27686; further: potency means the concentration at half of the fitted maximal effect; on the % scale 0 is the no-effect control and ±100 the full control effect
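0.1 nM LmPK, 0.5 mM PEP, 0.1 mM ADP; 50 mM imidazole pH 7.2, 7 mM MgCl2, 50 mM KCl; 1 h RT. Kinase-Glo luminescence readout, normalized to no-enzyme (full inhibition) and uninhibited wells.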
Sm TGR inh: S. mansoni TGR enzyme inhibition; Q962Y6; purified TGR, DTNB reduction, TNB absorbance 405 nm; Potency, µM (series often up to 114 µM), without a hit: top-dose activity change, negative = inhibition, usual class: inhibitors; 3% of 360,000 active; further: potency means the concentration at half of the fitted maximal effect; on the % scale 0 is the no-effect control and ±100 the full control effect; nearly all actives have a fitted effect of over 60% in size
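TGR 20 nM + NADPH 100 uM (dispensed conc.), cpd preinc 15 min RT; start with NADPH (500 uM addition) then DTNB (15 mM addition). Kinetic TNB absorbance, 405 nm filter. Four-parameter Hill fit across titration.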
FBPA Giardia inh: blocks Giardia fructose-bisphosphate aldolase activity | 0.71% of 290,000 active | AID 2451 | purified Giardia FBPA | A8B2U2 | Potency, µM (top dose mostly 59.6 µM), for the others: at the highest dose activity, negative = inhibition, usual class: inhibitors; further: potency means the concentration at half of the fitted maximal effect; on the % scale 0 is the no-effect control and ±100 the full control effect; nearly all actives have a fitted effect of over 55% in size
Target sequence (A8B2U2 whole entry, looked up): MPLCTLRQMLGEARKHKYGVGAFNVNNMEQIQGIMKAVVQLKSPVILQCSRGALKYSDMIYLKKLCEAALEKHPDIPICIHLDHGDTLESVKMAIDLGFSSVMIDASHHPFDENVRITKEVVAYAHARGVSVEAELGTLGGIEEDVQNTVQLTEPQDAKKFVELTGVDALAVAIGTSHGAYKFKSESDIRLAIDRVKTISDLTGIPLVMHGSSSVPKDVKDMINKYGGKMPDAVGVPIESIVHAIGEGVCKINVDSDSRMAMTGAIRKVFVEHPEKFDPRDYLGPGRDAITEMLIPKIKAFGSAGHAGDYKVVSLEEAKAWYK
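40 nM FBPA preincubated 10 min at RT with compound (up to 57.5 uM final), then substrate plus GAPDH/TPI/NAD/arsenate coupling and diaphorase/resazurin added. Fluorescence read after 20 min at RT, 525/598 nm.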
Cycloheximide cs: counter-screen hit for Shiga toxin inhibitors, cycloheximide | cell reporter, cycloheximide protein synthesis inhibition counterscreen | max response, % | 12% of 300,000 active | AID 2314; in the data active means max response mostly above about 13%, no sharp cut-off; inactive means mostly below about 14%; further: read at 38.3 µM for the half of the compounds with a filed dose; 0% is about no effect
Numbers without * were called inactive; i = inactive; ? = inconclusive; nt = no result given; [ ] = dose if it differs, or a comment. Unless noted, the call rests on the fitted dose curve; in most records, active means well fitted curve in the direction sought with a large enough effect; inconclusive means small, poorly fitted or top-dose-only effect, or another doubt; inactive means no such curve, though single readings can be large; an effect the other way counts as inactive or inconclusive.

SMILES | Tb PYK inh | Shiga inhibitor | LmPK inh | Sm TGR inh | FBPA Giardia inh | Cycloheximide cs
COc1cc(Cl)ccc1OCc1cc(C(=O)N2CCN(C)CC2)no1 | -1.7% | 6.8 | -11.1% | 0.3% | nt | 8.3
Nc1ccc(C(=O)N/N=C\c2cc(N=Nc3cccc4ccccc34)ccc2O)cc1 | 0.0% | 30.2 | -2.6% | -21.4% | 4.2% | 17.9*
COc1cc(C(=O)NCC(c2ccco2)S(=O)(=O)c2ccccc2)cc(OC)c1OC (stereo not given) | -0.1% | nt | nt | -12.5% | nt | nt
Fc1ccc(CNC(=S)Nc2cccc(C(F)(F)F)c2)cc1 | -4.1% | 18.0 | 5.3% | -13.6% | 2.4% | 13.4*
Cc1cc(C)c(S(=O)(=O)Nc2ccc(-c3ccc(N4CCCCCC4)nn3)cc2)c(C)c1 | -0.2% | nt | nt | 5.8% | nt | nt
Cc1cc(-n2c(C)cc(C(=O)CN3C(=O)NC4(CCCCC4C)C3=O)c2C)no1 (stereo not given) | -5.6% | 9.4 | -0.3% | -14.5% | 0.1% | -1.3
O=C(Nc1cccc(C(=O)OCc2cc(=O)n3c4c(sc3n2)CCCC4)c1)c1cccc(F)c1 | -2.3% | nt | nt | 3.9% | nt | nt
O=C(C(=O)N1CCCc2ccccc21)N1CCCc2ccccc21 | -1.6% | -10.4 | 2.2% | -1.5% | -5.2% | 0.5
N#Cc1c(SCC(=O)Nc2cccc(C(F)(F)F)c2)sc2c(O)cc(=O)[nH]c12 | -29.2% | 15.7 | 5.4% | 31.6µM* | -13.9% | -1.1
O=C(Nc1nnc(-c2ccccc2)s1)c1ccccc1F | 4.2% | 58.9* | -5.1% | 13.2% | -28.7% | 73.5*
Nc1nnc(SCc2ccc(F)cc2)s1 | ? | 16.3 | -2.7% | 7.7% | 2.3% | 11.4
Cc1ccc(NC(=O)CCCn2c(=O)c3cccn3c3cccnc32)cc1C | 5.0% | nt | nt | 2.4% | nt | nt
CCc1ccc(NC(=O)c2cc3c(COC(C)=O)cnc(C)c3oc2=O)cc1 | 5.0% | nt | nt | 0.5% | nt | nt
COc1ccc(C(O)C2=CCCC2=O)cc1 (stereo not given) | nt | nt | nt | nt | -0.8% | nt
CN(C)c1ccc(-c2nnc(SCC3CCCO3)n2C)cc1 (stereo not given) | 2.1% | 80.3* | -9.1% | 3.7% | 1.5% | 44.2*
CC(C)c1ccc(C(=O)NNC(=O)C2C3CCC(C3)C2C(=O)O)cc1 (stereo not given) | nt | 101.2* | -5.9% | -29.4% | nt | 39.1*
CCCN(CCC)S(=O)(=O)c1ccc(N2CCCCS2(=O)=O)cc1 | 1.7% | nt | nt | -9.1% | nt | nt
O=C(NCCc1ccccc1)c1ccc(NCC2CCCO2)c([N+](=O)[O-])c1 (stereo not given) | -1.6% | 116.8* | 7.9% | -11.3% | -2.2% | 42.6*
CN1C(=O)/C(=C/c2ccc(Cl)s2)C(=O)NC1=S | -17.5% | -2.6 | 8.3% | 7.94µM* | 1.8% | -2.2
COc1ccc(CNC(=O)CNC(=O)c2ccc(C(C)(C)C)cc2)cc1OC | 2.1% | 15.6 | 0.0% | -1.3% | -13.3% | 4.8
O=C(COc1ccc2ccccc2c1)Nc1ccncc1 | 4.0% | 26.9* | 4.9% | 14.0% | 4.4% | 27.1*
C=CCNC(=O)c1nc2ccccc2s1 | -1.4% | 118.4* | -0.5% | -4.0% | -6.9% | 50.9*
CCn1c(CNS(=O)(=O)c2ccc(Br)cc2)nnc1SC | -3.0% | 1.3 | -1.3% | 3.55µM* | nt | 1.2
O=C(c1cc(-c2ccc(Cl)cc2Cl)on1)N1CCOCC1 | 5.0% | 58.9 | -15.9% | -9.3% | 6.4% | 25.2*
CC(=O)Nc1ccc(-c2nnc3n(Cc4ccc(C)cc4)c(=O)c4ccccc4n23)cc1 | 1.4% | nt | nt | 0.1% | nt | nt
SMILES | Tb PYK inh | Shiga inhibitor | LmPK inh | Sm TGR inh | FBPA Giardia inh | Cycloheximide cs
Cc1ccc(NC(=O)COC(=O)C2CC2)c(Br)c1 | 1.4% | 61.5* | -1.6% | 5.9% | 2.2% | 40.3*
Cc1c(C(C)(C)C)c(C=S)n2ccccc12 | -13.6% | -0.8 | -6.8% | 2.24µM* | -14.9% | -2.7
Cc1[nH]c2ccccc2c1C(=O)CN1C(=O)C(=O)N(C2CCCC2)C1=O | -19.4% | -1.4 | 5.2% | -3.2% | -2.3% | -2.3
Cc1cc(=O)[nH]c(SCC(=O)C23CC4CC(CC(C4)C2)C3)c1C#N | -14.7% | -6.2 | 1.1% | 15.8µM* | -2.7% | -3.1
Cc1cc(C)c2c(=O)cc(C(=O)Nc3sc4c(c3C(=O)NCc3ccccc3)CCCC4)oc2c1 | -8.2% | nt | nt | -1.8% | nt | nt
COc1cc(/C=C2\SC(=Nc3ccccc3OC)NC2=O)ccc1O | -5.4% | -1.8 | 0.1% | -1.8% | 5.0% | 16.0*
CCOC(=O)C1CCCN(C(=O)c2cc(-c3ccc(C)cc3)on2)C1 (stereo not given) | -12.4% | 113.4* | -1.1% | -7.5% | 0.1% | 58.4*
